Among the data in PubChem BioAssay (NCI) are growth values, retold here.

Among the test systems are DU-145 prostate; K-562 leukemia; MALME-3M melanoma; MDA-MB-231 breast; RXF 393 renal; SF-268 CNS; SF-295 CNS; SF-539 CNS; UACC-257 melanoma; M14 melanoma.
What all share (experiment): NCI-60 one-dose screen, 48 h (100 = growth as untreated, 0 = no growth, -100 = all killed)
Common to all, as to conditions: 10 µM unless noted

The structures appear in SMILES notation. This is part of a sample that, as a whole, favours compounds with a hit. Of some 83,000 tested, about 20% had one in any assay.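 In brief: 96-well plates, 48 h treatment, single concentration, percent growth endpoint.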 A number with no mark means an inactive call. Active and inactive are the calls of the source. The calls were made as follows: active = growth percent below 10; inactive = the rest.

As for `COc1cc(CNS(=O)(=O)c2ccc(C)cc2)ccc1OCc1cn(-c2ccc(F)cc2)nn1`, the growth with DU-145 prostate is 95.9%; in the assay with K-562 leukemia it was 65.3%; in the assay with MALME-3M melanoma, 94.9%; in the assay with MDA-MB-231 breast it was 91%; with RXF 393 renal it was 93.2%; in the assay on SF-268 CNS, 91.8%. The growth was 90.1% in the assay with SF-295 CNS, 89.3% in the assay with SF-539 CNS, 89.9% with UACC-257 melanoma and 97.1% in the assay with M14 melanoma.
In the case of `COCCNC(=O)c1ccc(-c2nc3ccc4[nH]ncc4c3c3c2CCCC3)cc1`, the growth in the assay on DU-145 prostate is 41.3%; in the assay on K-562 leukemia, 24.9%; in the assay with MALME-3M melanoma it was 30.5%; in the assay with MDA-MB-231 breast it was 50.4%; in the assay on RXF 393 renal, 11.8%; in the assay with SF-268 CNS it was 32.4%. Further, the growth with SF-295 CNS was 32.5%; with SF-539 CNS it was 12.2%; in the assay on UACC-257 melanoma it was 71.2%; in the assay with M14 melanoma, 35.1%.
As for `COc1ccc(CC(C#N)c2cc3ccccc3[nH]2)cc1` (stereo not given), the growth in the assay with DU-145 prostate was 101%; in the assay on K-562 leukemia, 80.5%; in the assay on MALME-3M melanoma, 89.3%; in the assay with MDA-MB-231 breast, 82.3%; in the assay with RXF 393 renal, 94.1%; in the assay on SF-268 CNS, 90.7%. Also, the growth in the assay on SF-295 CNS was 94.1%; in the assay on SF-539 CNS, 97.5%; in the assay on UACC-257 melanoma, 94.3%; with M14 melanoma, 84.2%.
With `C=C1C(=O)O[C@H]2[C@H]1CC/C(COC(=O)CSCCSCC(=O)OC/C1=C/CC[C@@]3(C)O[C@H]3[C@H]3OC(=O)C(=C)[C@@H]3CC1)=C\CC[C@@]1(C)O[C@@H]21`, the growth with DU-145 prostate is 32.3%; with K-562 leukemia, 1.81% (active); in the assay with MALME-3M melanoma, -8.71% (active); with MDA-MB-231 breast it was -37.2% (active); in the assay with RXF 393 renal, -85.1% (active); in the assay with SF-268 CNS, 16.7%. The growth in the assay with SF-295 CNS is 67.2%; with SF-539 CNS, 1.67% (active); with UACC-257 melanoma it was 49.9%; in the assay on M14 melanoma, 3.06% (active).
On to `COC(=O)c1ccc2c(c1)C(=O)c1c-2n(CCCN)c(=O)c2cc([N+](=O)[O-])ccc12`, for which the growth is -100% (active) in the assay on DU-145 prostate; -100% (active) with K-562 leukemia; -96.9% (active) with MALME-3M melanoma; -100% (active) in the assay on MDA-MB-231 breast; -87.5% (active) in the assay with RXF 393 renal; -87.2% (active) with SF-268 CNS. Also, the growth in the assay with SF-295 CNS is -77.4% (active); with SF-539 CNS, -94.2% (active); in the assay with UACC-257 melanoma it was -96.1% (active); in the assay with M14 melanoma, -100% (active).
For `COc1ccc(-c2csc(N(C(=O)N3CCN(c4cc5c(cc4F)c(=O)c(C(=O)O)cn5C4CC4)CC3)c3ccccc3)n2)cc1`, the growth with DU-145 prostate is 17.6%; in the assay on K-562 leukemia, 14%; with MALME-3M melanoma, 9.18% (active); in the assay with MDA-MB-231 breast, 28.3%; in the assay with RXF 393 renal, 35.8%; in the assay on SF-268 CNS it was 22.9%. Moreover, the growth was 3.69% (active) in the assay on SF-295 CNS, 9.1% (active) with SF-539 CNS, 12.4% in the assay on UACC-257 melanoma and 26.6% in the assay with M14 melanoma.
As for `Cc1ccc(C(C(N)=O)C(C(N)=O)c2ccccc2)cc1` (stereo not given), the growth in the assay on DU-145 prostate is 111%; in the assay on K-562 leukemia, 90.9%; in the assay with MALME-3M melanoma, 129%; in the assay on MDA-MB-231 breast, 123%; in the assay on RXF 393 renal, 104%; in the assay on SF-268 CNS, 104%. In addition, the growth was 114% in the assay with SF-295 CNS, 119% with SF-539 CNS, 102% in the assay on UACC-257 melanoma and 108% with M14 melanoma.
As to `Cn1cc(-c2nc(-c3c[nH]c4ccncc34)cs2)c2ccccc21`, the growth was 44% in the assay on DU-145 prostate; -33.2% (active) in the assay with K-562 leukemia; 54% in the assay with MALME-3M melanoma; 25.2% in the assay on MDA-MB-231 breast; 70.8% in the assay on RXF 393 renal; 77.3% in the assay with SF-268 CNS. Further, the growth was 65.5% with SF-295 CNS, 78.7% in the assay with SF-539 CNS, 91.2% with UACC-257 melanoma and -71.5% (active) in the assay on M14 melanoma.
As for `O=C(Nc1cc(Cl)ccc1O)c1ccc(Nc2ccnc(C(F)(F)F)c2)cc1`, the growth with DU-145 prostate was 42.9%; in the assay on K-562 leukemia, 5.89% (active); in the assay on MALME-3M melanoma, 60.5%; in the assay on MDA-MB-231 breast it was 68.1%; with RXF 393 renal it was 98.9%; with SF-268 CNS, 69.1%. Besides, the growth is -7.57% (active) with SF-295 CNS, 80.4% in the assay with SF-539 CNS, 78% in the assay on UACC-257 melanoma and 46.8% in the assay on M14 melanoma.
Regarding `Oc1ccc(CN2CCC(N3CCCCC3)CC2)c2cccnc12`, the growth with DU-145 prostate was 37.9%; in the assay on K-562 leukemia, 15.8%; with MALME-3M melanoma it was 9.88% (active); with MDA-MB-231 breast, 15.2%; with RXF 393 renal, 29.6%; in the assay with SF-268 CNS, 38.9%. Moreover, the growth in the assay with SF-295 CNS is 38.4%; with SF-539 CNS, 22%; with UACC-257 melanoma, 21%; in the assay with M14 melanoma, 30.3%.
Turning to `CCCCCCC1(C)NCCO1` (stereo not given), the growth in the assay with DU-145 prostate is 111%; with K-562 leukemia, 104%; in the assay with MALME-3M melanoma, 105%; in the assay on MDA-MB-231 breast, 104%; in the assay with RXF 393 renal it was 118%; in the assay with SF-268 CNS, 93.6%. In addition, the growth with SF-295 CNS was 102%; in the assay with SF-539 CNS, 110%; in the assay on UACC-257 melanoma, 99%; in the assay with M14 melanoma, 104%.
With `COc1ccc2nc(NC(=O)CSc3nnc4n3S(=O)(=O)c3ccccc3N4C)sc2c1`, the growth with DU-145 prostate is 115%; with K-562 leukemia it was 91.2%; in the assay on MALME-3M melanoma it was 120%; in the assay with MDA-MB-231 breast, 94.5%; in the assay with RXF 393 renal it was -29.4% (active); in the assay with SF-268 CNS it was 95.8%. In addition, the growth in the assay on SF-295 CNS is 127%; in the assay on SF-539 CNS it was 106%; with UACC-257 melanoma, 82.4%; in the assay on M14 melanoma, 101%.
`CCCC(O)Cn1ncc(C(=O)OCC)c1NC(=O)NCc1ccccc1F` (stereo not given): the growth with DU-145 prostate was 99.7%; in the assay with K-562 leukemia it was 66.7%; with MALME-3M melanoma, 98.9%; in the assay on MDA-MB-231 breast, 91.3%; with RXF 393 renal, 101%; in the assay with SF-268 CNS, 96.3%. The growth in the assay on SF-295 CNS was 89.9%; with SF-539 CNS, 107%; in the assay on UACC-257 melanoma, 72.4%; in the assay on M14 melanoma it was 93.1%.
With `C=C(C)[C@@H]1CC[C@]2(C(=O)OC)CC[C@]3(C)[C@H](CC[C@@H]4[C@@]5(C)C/C(=C/NC(N)=S)C(=O)C(C)(C)[C@@H]5CC[C@]43C)[C@@H]12`, the growth with DU-145 prostate was 86.3%; with K-562 leukemia, 73.6%; in the assay on MALME-3M melanoma, 119%; in the assay with MDA-MB-231 breast it was 98.5%; in the assay on RXF 393 renal it was 99.8%; in the assay with SF-268 CNS, 95.8%. The growth was 99.4% in the assay with SF-295 CNS, 85.6% in the assay with SF-539 CNS, 100% with UACC-257 melanoma and 87.9% with M14 melanoma.
